According to PubChem BioAssay (EPA / NIEHS):
Active and inactive are the calls of the source. How the source made its calls: active means hit-call score of the fitted dose curve at least 0.9, where 1 is the maximum; inactive means score below 0.9.

read-out: Cyclin D1 (CCND1), CCND1 (gene 595); test: LTEA_HepaRG_CCND1: Life Technologies and Expression Analysis (LTEA) Assay for Cyclin D1 (CCND1) using HepaRG (AID 2283451); details: mRNA level, 48 h; actives raise or lower the signal;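 on AC50: TaqMan qRT-PCR transcript level normalised to ACTB GAPDH and POLR2A housekeeping genes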
Description: LTEA_HepaRG is a cell based, multiplexed-readout assay that uses HepaRG, a human liver cell line, with measurements taken at 48 hours after chemical dosing on a 96-well plate.LTEA_HepaRG_CCND1 is one of 102 assay component(s) measured in the LTEA HepaRG cell culture assay. It is a marker of Cell proliferation, survival, death.Data from the assay component LTEA_HepaRG_CCND1 was analyzed into 1 endpoint. This assay endpoint, LTEA_HepaRG_CCND1, was analyzed with bidirectional fitting relative to DMSO as the negative control and baseline of activity. Using a type of inducible reporter, measures of mRNA induction for gain or loss-of-signal activity can be used to understand regulation of transcription factor activity. To generalize the intended target to other relatable targets, this assay endpoint is annotated to the cell cycle intended target family, where the subfamily is Cell proliferation, survival, death.
A total of 1060 chemcials from the ToxCast library were tested in eight-point concentration-response experiments. Cell culture and cytotoxicity assays were conducted at Thermo Fisher Scientific's Custom Services facility (Madison, WI). A single lot of human HepaRG cells (Thermo Fisher Scientific, Frederick, MD) was used for the cell culture experiments. 96-well format collagen type I coated plates of human HepaRG cells were prepared using established methods. Briefly, cryopreserved HepaRG cells were thawed, plated at a density of approximately 100,000 cells/well in HepaRG Thaw, Plate, and General Purpose media (HPRG770, Thermo Fisher Scientific), and incubated for 48 hours. 0.5% DMSO was selected as vehicle control to balance the requisite need of DMSO in HepaRG cultures to maintain differentiation (for example, baseline metabolism, proportions of hepatocytes vs. cholangiocytes), while enabling further hepatic receptor pathway activation (for example, PXR and CAR) in response to chemical exposure. 48 hours after plating, the culture medium was replaced with HepaRG Serum-Free Incudtion Media. Cells were exposed to each test chemical in duplicate and maintained in CO2 incubators for another 48 hours. Chemical plates were thawed to room temperature and 200x concentrations of treatment groups were prepared. 8-point conentration-reponse curves were made with the highest exposure at 100 uM, followed by half-log dilutions, all in 0.5% DMSO. Each test plate contained variouse controls, induction positive controls (1mM phenobarbital), cytotoxicity positive controls ([…] aflatoxin B1), vehicle controls (0.5% DMSO), and total lysis controls (0.5% DMSO). Cell morphology images were taken using an Essen IncuCyte FLR automated microscope, with six 96-well plates imaged in about 24 minutes. Images were captured and exported and JPEG files. Spent culture media was transfered to black-well plates for the LDH assay, and remaining media was sorted at -80 C for later use. Cells were treated with RLT buffer and frozen until shipped for gene expression analysis. Total RNA was isolated from the cell suspension in 75 uL of Buffer RLT (Qiagen, Germantown, MD 20874) by Quintiles/Expression Analysis (Durham, NC) using a custom isolation procedure. Total RNA from each plate well was transferred to a preamplification plate. Fluidigm's 96.96 Dynamic ArrayTM (Fluidigm, Amsterdam, the Netherlands) technology was used for gene expression analyses by quantitative reverse transcription polymerase chain reaction (qRT-PCR, performed by Quintiles/Expression Analysis, Durham, NC)89. Standard TaqManTM Assays (Applied Biosystems/ThermoFisher Scientific, Foster City, CA) were used to assess the expression of 93 genes selected based on their selectivity and sensitivity to important hepatic receptors known to be modulated by environmental chemicals; importance in human hepatocyte functionality; and hepatotoxicity. […]

SMILES	outcome	AC50
CC(O)CC(C)(C)O (stereo not given)	inactive	
CC(C)(C)c1csc(-c2cc3cc(OCc4ccccc4CC(=O)O)ccc3o2)n1		50 µM (active)
CCCCCCCCOc1ccc(C(=O)c2ccccc2)c(O)c1	inactive	
CCCCOC(=O)CC(CC(=O)OCCCC)(OC(C)=O)C(=O)OCCCC	inactive	
CCN(Cc1cccnc1)C(=O)c1cccc(Cl)c1[C@]1(C)C(=O)N(Cc2ccc(OC)cc2OC)c2ccc(Cl)cc21	inactive	
COc1ccc2cc(S(=O)(=O)N[C@H](CC(=O)N[C@H](Cc3ccc(CN4[C@H](C)CCC[C@@H]4C)cc3)C(=O)N(C)C(C)C)c3ccc4c(c3)OCO4)ccc2c1	inactive	
O=C(O)c1ccccc1C(=O)OCc1ccccc1	inactive	
CN(C[C@@H](CC[N+]12CCC(C3CCCCC3)(CC1)CC2)c1ccc(Cl)c(Cl)c1)C(=O)c1cc(C(F)(F)F)cc(C(F)(F)F)c1		28.9 µM (active)
Oc1ccc2ccccc2c1	inactive	
O=C(O)Cc1cc(I)c(Oc2ccc(O)c(I)c2)c(I)c1		87.5 µM (active)
C[C@]12CC[C@@H]3c4ccc(O)cc4CC[C@H]3[C@@H]1CCC2=O	inactive	
Cc1cc2c(cc1C(F)(F)F)N(C(=O)Nc1ccc(Oc3cccnc3C)nc1)CC2	inactive	
CCCCCCCCCCCO	inactive	
CN1C(=O)CC[C@H]1c1cccnc1	inactive	
Cc1cn([C@H]2C[C@H](N=[N+]=[N-])[C@@H](CO)O2)c(=O)[nH]c1=O	inactive	
O=CCCCC=O	inactive	
CC(C)(C)c1cc(/C=C2\SC(N)=NC2=O)cc(C(C)(C)C)c1O		39.3 µM (active)
CCCCCCCCCC(=O)O	inactive	
CN(C)C(=O)C1(N2CCCCC2)CCN(CC[C@@]2(c3ccc(Cl)c(Cl)c3)CN(C(=O)c3ccccc3)CCO2)CC1		47.2 µM (active)
CN(C)c1ccc(C(=C2C=CC(=[N+](C)C)C=C2)c2ccc(N(C)C)cc2)cc1		37.1 µM (active)

SMILES	outcome	AC50
CC[C@@H]1C[C@H](N(Cc2cc(C(F)(F)F)cc(C(F)(F)F)c2)C(C)=O)c2cc(C(F)(F)F)ccc2N1C(=O)OC(C)C	inactive	
Cc1oc2c(NC(=O)c3c(Cl)cccc3Cl)cccc2c1C(C)(C)O	inactive	
CCCCCCCCOC(=O)c1cc(O)c(O)c(O)c1	inactive	
CCCCOC(=O)c1ccc(O)cc1	inactive	
CCN(CC)C(=O)c1cc(S(=O)(=O)Cc2ccccc2)c(N2CCC(c3ccccc3)CC2)cc1N(CC)CCN(C)C	inactive	
CC(=O)N1CCN(c2ccc(OC[C@H]3CO[C@](Cn4ccnc4)(c4ccc(Cl)cc4Cl)O3)cc2)CC1		91.1 µM (active)
CCCOC(=O)c1cc(O)c(O)c(O)c1	inactive	
OC12N=C(c3ccccc3)SC1Cc1cc(Cl)ccc12 (stereo not given)		9.92 µM (active)
CCCCCCCC[Si](OCC)(OCC)OCC	inactive	
CC[C@H](NC(=O)c1cc(F)ccc1NS(=O)(=O)c1cccc2cccnc12)c1ccccc1	inactive	
CC/C(=C(/CC)c1ccc(O)cc1)c1ccc(O)cc1		80.3 µM (active)
Cc1ccc2oc(CN(Cc3ccccc3)C(=O)Nc3c(F)cc(F)cc3F)c(-c3ccc(Cl)cc3)c2c1	inactive	
CC1=CC(=O)/C(=C(/C)O)C(=O)O1	inactive	
CN1C(=O)N(c2ccccc2Br)Cc2cnc(Nc3ccc4c(c3)OCC(CO)O4)nc21 (stereo not given)		50 µM (active)
Cc1cc(F)ccc1-c1cc(N2CC[C@@H](O)[C@H]2CO)ncc1N(C)C(=O)C(C)(C)c1cc(C(F)(F)F)cc(C(F)(F)F)c1	inactive	
CCN(Cc1cccc(S(=O)(=O)O)c1)c1ccc(C(=C2C=CC(=[N+](CC)Cc3cccc(S(=O)(=O)O)c3)C=C2)c2ccccc2S(=O)(=O)[O-])cc1	inactive	
CCCCCCCCCCCCO	inactive	
CCCCCc1ccc(N)cc1	inactive	
c1ccc2n[nH]nc2c1	inactive	
NCc1cccc(C2CCN(C(=O)c3ccc(C#Cc4ccccc4F)o3)CC2)c1	inactive	
